Measured values from PubChem BioAssay.
Active and inactive are the calls of the source. Unless noted, how the calls were made is not given here.

Tests used:
[1] = system: Wnt5a (protein binding on small-molecule microarray); assay: small molecules binding Wnt5a protein – biophysical, small-molecule microarray, 635/667 nm fluorescence, primary screen (AID 1142); conditions: 635 nm fluorescence, higher = more signal;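 further: fluorescence read at 667 nm with signal to noise per printed feature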
[2] = ATP-based viability of Huh7 replicon cells – cell-based, CellTiter-Glo luminescence, basal, 48 h, cytotoxicity control for HCV replication inhibitor project, primary screen (AID 1143); conditions: higher = more signal, called active from +8 up or from −8 down;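 further: Huh7 hepatoma cells carrying a hepatitis C replication reporter with no stimulus; test concentration not given here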
[3] = Pseudomonas biofilm growth suppression – PAO1 strain, BacTiter-Glo luminescence, LB-PBS, primary screen (AID 1144); conditions: P. aeruginosa PAO1 biofilm, 12 h, higher = more signal
[4] = basal CRE-LacZ reporter activity in PC12 – cell-based, unstimulated, primary screen (AID 1145); conditions: no forskolin, luminescence, 4.5 h, higher = more signal, called active from +8 up or from −8 down
[5] = forskolin-driven CRE-LacZ activity in PC12 – cell-based, CRE-LacZ reporter, forskolin-stimulated, primary screen (AID 1146); conditions: luminescence, 4.5 h, higher = more signal, called active from +8 up or from −8 down;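 further: PC12 cells with 6xCRE LacZ reporter stimulated by forskolin 10 µM; beta-galactosidase reporter signal reflecting CREB driven transcription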
[6] = target: Streptavidin (Streptomyces avidinii) (UniProt P22629); assay: compounds binding control protein streptavidin – biophysical, small-molecule microarray, 635/667 nm fluorescence, artefact control for SMM compound annotation, primary screen (AID 1147); conditions: higher = more signal;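 further: signal reflects streptavidin binding to arrayed compounds as a control protein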
Chain of Streptavidin (Streptomyces avidinii) (P22629 whole entry, looked up): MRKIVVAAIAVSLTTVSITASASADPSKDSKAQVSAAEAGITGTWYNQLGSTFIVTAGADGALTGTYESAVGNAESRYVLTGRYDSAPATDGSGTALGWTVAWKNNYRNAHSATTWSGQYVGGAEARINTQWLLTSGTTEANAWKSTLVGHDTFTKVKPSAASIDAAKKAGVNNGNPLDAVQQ

[7] = probe aInhba binding on compound microarray – biochemical, small-molecule microarray, 635/667 nm fluorescence, primary screen (AID 1148); conditions: higher = more signal;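 further: score merges 667nm spot fluorescence with signal-to-noise for antibody binding to printed compounds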
Torsin-1A (Homo sapiens) [8] = target: Torsin-1A (Homo sapiens) (UniProt O14656); assay: TOR1A wild-type binding on microarray – cell lysate, small-molecule microarray, lysate, 635/667 nm, primary screen (AID 1149); conditions: COS7 hTOR1A-WT lysate, 635 nm fluorescence, higher = more signal
Chain of Torsin-1A (Homo sapiens) (O14656 whole entry, looked up): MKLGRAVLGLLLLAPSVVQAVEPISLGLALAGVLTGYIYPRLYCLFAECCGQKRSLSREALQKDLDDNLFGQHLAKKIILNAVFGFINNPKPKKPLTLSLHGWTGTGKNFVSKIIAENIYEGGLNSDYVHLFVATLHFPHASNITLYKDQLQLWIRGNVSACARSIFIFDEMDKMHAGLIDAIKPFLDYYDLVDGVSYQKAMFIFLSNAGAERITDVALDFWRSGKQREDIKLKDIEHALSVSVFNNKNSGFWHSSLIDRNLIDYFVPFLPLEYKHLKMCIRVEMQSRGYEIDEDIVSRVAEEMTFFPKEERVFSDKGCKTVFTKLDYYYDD

Torsin-1A (Homo sapiens) [9] = target: Torsin-1A (Homo sapiens) (UniProt O14656); assay: torsin A mutant lysate binding on microarrays – cell lysate, small-molecule microarray, COS7 lysate, 635/667 nm fluorescence, primary screen (AID 1150); conditions: COS7 hTOR1A mutant lysate, 635 nm fluorescence, higher = more signal;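 further: score pools 667 nm emission and signal to noise measuring lysate protein binding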
[10] = system: Sonic hedgehog protein (Shh); assay: Sonic hedgehog microarray binding compounds – biochemical, small-molecule microarray, 635/667 nm fluorescence, primary screen (AID 1151); conditions: 635 nm fluorescence, higher = more signal;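 further: Shh protein binding to compounds spotted on small-molecule microarray slides; score combines spot fluorescence intensity with signal-to-noise across triplicate slides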

| SMILES | composite z-score [1] | z-score [2] | z-score [3] | z-score [4] | z-score [5] | composite z-score [6] | composite z-score [7] | composite z-score (Torsin-1A (Homo sapiens) [8]) | composite z-score (Torsin-1A (Homo sapiens) [9]) | composite z-score [10] |
| --- | --- | --- | --- | --- | --- | --- | --- | --- | --- | --- |
| COC(=O)[C@@]1(Cc2ccc(OC)cc2)[C@H]2c3cc(C(=O)N4CCCC4)n(CCO)c3C[C@H]2CN1C(=O)c1ccccc1 | 0.925 | -0.794 (inactive) | -0.14 (inactive) | 0.773 (inactive) | 1.41 (inactive) | 0.342 | 0.372 | -0.48 | 1.44 | -0.645 |
| COCCOC(=O)N1C(=O)[C@@]2(c3cc(C#CC4(O)CCCCCC4)ccc31)[C@H](c1ccc(O)cc1)N1[C@H](c3ccccc3)[C@H](c3ccccc3)OC(=O)[C@H]1[C@@H]2C(=O)N1CCN(c2ncccn2)CC1 | 0.623 | -1.53 (inactive) | -0.127 (inactive) | -0.141 (inactive) | 0.0053 (inactive) | 1.33 | -0.0918 | 0.49 | 0.813 | 0.185 |
| CCOC(=O)C1=CC[C@@H](c2ccccc2)N(S(=O)(=O)c2ccc(C)cc2)[C@H]1c1ccccc1 | 0.144 | -3.01 (inactive) | 1.29 (inactive) | -0.0228 (inactive) | 1.31 (inactive) | 1.46 | 0.115 | 0.345 | 0.626 | -0.627 |
| COc1ccc([Si](C)(C)[C@@H]2[C@@H](CCO)O[C@]3(C(=O)N(Cc4ccccc4)c4ccc(N5C(=O)c6cccc7cccc5c67)cc43)[C@H]2C)cc1 | -0.328 | -4 (inactive) | -0.441 (inactive) | 2.39 (inactive) | 0.302 (inactive) | 0.305 | -0.179 | -1.07 | -0.909 | -0.204 |
| Cc1ccc(C(C)CC(O)C2C=CC3C(=O)N(c4ccccc4)C(=O)C3N2Nc2ccccc2)o1 (stereo not given) | 0.158 | -2.95 (inactive) | -0.443 (inactive) | 0.636 (inactive) | 0.367 (inactive) | 1.19 | 0.0792 | 0.145 | 1.11 | -0.125 |
| CCCC=C(CCC)[C@@H](NS(=O)(=O)CC12CCC(CC1=O)C2(C)C)c1ccc(C(=O)OC)cc1 (stereo not given in full) | 0.0202 | -0.816 (inactive) | -1.06 (inactive) | -0.572 (inactive) | 0.0711 (inactive) | 0.333 | 0.361 | 0.924 | 0.792 | 0.31 |
| CCCCC(O)C1C=CC2C(=O)N(C)C(=O)C2N1N(c1ccccc1)c1ccccc1 (stereo not given) | 0.29 | -0.975 (inactive) | 0.092 (inactive) | 1.59 (inactive) | 0.281 (inactive) | 0.971 | 0.0075 | 0.14 | 0.464 | 0.471 |
| COC(=O)[C@@]1(Cc2ccc(OC)cc2)[C@H]2c3cc(C(=O)N4CCCC4)n(CCc4c[nH]c5ccc(OC)cc45)c3C[C@H]2CN1C(=O)c1ccccc1 | 0.411 | -3.16 (inactive) | 0.717 (inactive) | 0.201 (inactive) | -0.715 (inactive) | 1.5 | 0.35 | -0.0701 | 0.327 | -0.565 |
| C[N+](C)(C)CCCC[C@@H]1NC(=O)[C@@H]2C[C@H](C(=O)NCCCCCCN)[C@H](c3cccc(OCCO)c3)N2C1=O | 0.397 | 0.279 (inactive) | 0.32 (inactive) | 2.84 (inactive) | -0.618 (inactive) | 1.67 | 1.22 | 0.85 | 1.65 | 0.691 |
| CCOC(=O)C[C@H]1[C@H](OC(=O)c2cc3ccccc3oc2=O)[C@@H](NC(=O)c2ccccc2)c2cc(OCCCO)ccc2N1C(=O)c1ccccc1 | 0.315 | -2.83 (inactive) | 0.311 (inactive) | 3.75 (inactive) | -0.0599 (inactive) | 0.289 | -0.113 | 0.575 | 0.347 | 0.696 |
| COc1ccc([Si](C)(C)[C@@H]2[C@@H](CC(=O)N(CCO)Cc3ccccc3)O[C@]3(C(=O)N(Cc4cccc(N5CCCCC5=O)c4)c4ccccc43)[C@H]2C)cc1 | 0.585 | -4.76 (inactive) | -0.952 (inactive) | 0.716 (inactive) | 0.708 (inactive) | -0.402 | 0.187 | 0.961 | 0.706 | 2.06 |
| C=CCC(OC(C)=O)[C@@H]1[C@@H](N(Cc2ccc(-c3cccc(C(F)(F)F)c3)o2)C(=O)Cc2ccc(OC)cc2)c2cc(OCCCO)ccc2N1C(=O)c1ccc(-c2ccccc2)cc1 (stereo not given in full) | 0.0179 | -1.28 (inactive) | 0.198 (inactive) | 1.15 (inactive) | 0.393 (inactive) | 1.31 | 0.153 | -0.368 | -0.38 | 0.439 |
| N[C@@H](Cc1ccccc1)C(=O)NCc1cn(Cc2ccccc2)nn1 | -0.0432 | 0.609 (inactive) | 0.391 (inactive) | 0.381 (inactive) | -0.644 (inactive) | 0.0584 | 0.0464 | 1.14 | 0.186 | 0.822 |
| CCOC(=O)C1=C[C@@H](c2ccccc2)N(S(=O)(=O)c2ccc(C)cc2)[C@H]1c1ccc(OC)cc1 | 0.943 | -2.61 (inactive) | 0.173 (inactive) | -0.275 (inactive) | -0.0617 (inactive) | 0.689 | 0.29 | 0.162 | 0.513 | -0.0921 |
| C=CCN1Cc2ccccc2[C@@H]2OC(c3ccc(OCCCO)cc3)=N[C@]2(CC=C)C1=O | 0.518 | -2.51 (inactive) | 0.0166 (inactive) | 0.236 (inactive) | -0.377 (inactive) | 0.579 | 0.462 | 0.918 | 0.966 | 1.81 |
| COc1ccc(C#Cc2ccc3c(c2)[C@]2(C(=O)N3)[C@H](C(=O)O)[C@H]3C(=O)O[C@H](c4ccccc4)[C@H](c4ccccc4)N3[C@@H]2c2ccc(O)cc2)cc1 | 0.0637 | -4.48 (inactive) | -0.563 (inactive) | 0.0653 (inactive) | -0.332 (inactive) | -0.31 | -0.0313 | 0.269 | 0.578 | -0.454 |
| COCC(=C=CC[C@H](O)c1ccccc1OCCO)C[C@H](O)c1ccccn1 | 0.0611 | -0.0701 (inactive) | -0.214 (inactive) | 1.04 (inactive) | 0.126 (inactive) | -0.303 | -0.154 | -0.556 | 0.71 | 0.43 |
| CC(C)C(CO)N1C(=O)[C@@H]2C3C(=O)OCCC/C=C\[C@H]3OC23C=CCN(c2ccc4ccccc4c2)C(=O)[C@@H]13 (stereo not given in full) | -0.4 | -0.567 (inactive) | 1.09 (inactive) | -0.761 (inactive) | -0.137 (inactive) | -0.537 | -0.0695 | -1.83 | -0.801 | 0.41 |
| O=C1CS(=O)(=O)C(c2cccc([N+](=O)[O-])c2)N1c1ccccc1 (stereo not given) | 0.388 | -1.67 (inactive) | -1.16 (inactive) | -0.231 (inactive) | -1.44 (inactive) | 0.392 | 1.03 | 0.909 | 0.655 | 0.781 |
| CCOC(=O)C[C@H]1[C@H](OC(=O)Cc2ccc3c(c2)OCO3)[C@@H](NC(=O)C2CCCCC2)c2cc(OCCCO)ccc2N1C(=O)c1ccccc1 | -0.0729 | -0.0136 (inactive) | -1.38 (inactive) | 2.82 (inactive) | -1.27 (inactive) | 0.584 | -0.0313 | -0.0429 | 0.0914 | 0.0725 |
| O=C1N(CCS(=O)(=O)c2ccccc2)c2ccccc2[C@H]2OC(c3ccc(OCCCO)cc3)=N[C@@]12Cc1ccccc1 | 0.636 | -3.51 (inactive) | 0.582 (inactive) | 5.87 (inactive) | -1.86 (inactive) | 0.274 | 0.397 | 1.08 | 1.07 | 1.74 |
